Results from the supplement of paper PMC10849652.
Targets with a hit are over-represented here; the source holds about 8,800 in all. About 0.5% of all pairs of compound and target were hits. Unmarked numbers belong to inactive results.

Experiments:
Experiment in all cases: log2 fold change, soluble protein after heating vs DMSO (PISA); higher = thermal stabilisation; K562 lysate, 10 uM; active = over 0.2 and 3.5 SD of the protein, either way, in both replicates (recomputed)
[1] = compound: C#Cc1cccc(Nc2ncnc3cc(OCCOC)c(OCCOC)cc23)c1 [erlotinib]
Summary of the method: (§1)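 Values give the log-two fold change in thermal stability against solvent controls, from duplicates. Crude K562 extract at 1 mg/mL protein, made by dounce homogenisation in PBS pH 7.4 with 1 mM MgCl2, was treated with 10 μM compound for 30 min. After 3 min heating across 48°C-58°C, aliquots were pooled, adjusted to 0.5% NP-40 at 4°C and centrifuged at 21,000xg for 90 min. The supernatant was measured by TMTpro 16plex LC-MS/MS with channel sums equalised.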

[2] = compound: C/C(=N\NC(=O)C1=CC(=CC=C1)S(=O)(=O)N2CCOCC2)/C3=C(C=CC(=C3)Cl)O
Summary of the method: as §1

[3] = compound: C1=CC(=CC=C1C2=NC3=C(N2)C=C(C=C3)C(=O)N)OC4=CC=C(C=C4)Cl
Summary of the method: as §1

[4] = compound: C1=CC2=C(C=CC(=C2)/C=C\3/C(=O)NC(=NCC4=CC=CS4)S3)N=C1
Summary of the method: as §1

[5] = compound: C1=CC2=NC=CN=C2C=C1/C=C/3\C(=O)NC(=O)S3
Summary of the method: as §1

[6] = compound: C1=CC=C(C=C1)C2=NC(=C(N2)C3=CC=NC=C3)C4=CC(=C(C=C4)Cl)O
Summary of the method: as §1

[7] = compound: C1=CC=C2C(=C1)C3=NNC4=CC=CC(=C43)C2=O
Summary of the method: as §1

[8] = compound: C1CCN(C1)C(=O)NC2=CC=CC(=C2)NC3=NC=C(C(=N3)NCCC4=CN=CN4)Br
Summary of the method: as §1

[9] = compound: C1CN(CCC1(CC2=CC=C(C=C2)Cl)N)C3=NC=NC4=C3C=CN4
Summary of the method: as §1

[10] = compound: C1COCCN1CCN2C3=CC=CC=C3N=C2NC(=O)C4=CC(=CC=C4)[N+](=O)[O-] [IRAK-1-4 Inhibitor I]
Summary of the method: as §1

[11] = compound: C=CC(=O)N1CCC[C@@H](n2nc(-c3ccc(Oc4ccccc4)cc3)c3c(N)ncnc32)C1 [ibrutinib]
Summary of the method: as §1

[12] = compound: CC(=O)c1cnc2ccc(-c3cc(Cl)c(O)c(Cl)c3)nc2c1N[C@H]1CC[C@H](CN(C)C)CC1
Summary of the method: as §1

[13] = compound: CC(C)(C)Cn1c(N)nc2ccc(-c3[nH]c(C(C)(C)C)nc3-c3ccc(F)cc3)nc21 [ralimetinib]
Summary of the method: as §1

[14] = compound: CC(C)(O)CC(=O)NCCn1ccc2ncnc(Nc3ccc(Oc4cccc(C(F)(F)F)c4)c(Cl)c3)c21
Summary of the method: as §1

[15] = compound: CC(C)C1=C2N=C(C=C(N2N=C1)NCC3=CC=CC=C3)NCCCCCCN
Summary of the method: as §1

[16] = compound: CC1=C(C(CC(=O)N1)C2=CC=C(C=C2)C(F)(F)F)C(=O)NC3=C(C=C4C(=C3)C=NN4)F
Summary of the method: as §1

[17] = compound: CC1=C(C2=C(C=C1)C(=O)C3=CC=CC=C3N2CCCN)C
Summary of the method: as §1

[18] = compound: CC1=C(C=C(C=C1)NC(=O)C2=CC(=CC=C2)C(C)(C)C#N)NC3=CC4=C(C=C3)N=CN(C4=O)C
Summary of the method: as §1

[19] = compound: CC1=C(C=C(C=C1)NC(=O)C2=CC(=CC=C2)N(C)C)NC(=O)C3=CC=C(C=C3)O
Summary of the method: as §1

[20] = compound: CC1=CC=C(C=C1)SC2=C3C=C(SC3=CN=C2)C(=O)N
Summary of the method: as §1

UniProt O95674, sequence (O95674 whole entry, looked up): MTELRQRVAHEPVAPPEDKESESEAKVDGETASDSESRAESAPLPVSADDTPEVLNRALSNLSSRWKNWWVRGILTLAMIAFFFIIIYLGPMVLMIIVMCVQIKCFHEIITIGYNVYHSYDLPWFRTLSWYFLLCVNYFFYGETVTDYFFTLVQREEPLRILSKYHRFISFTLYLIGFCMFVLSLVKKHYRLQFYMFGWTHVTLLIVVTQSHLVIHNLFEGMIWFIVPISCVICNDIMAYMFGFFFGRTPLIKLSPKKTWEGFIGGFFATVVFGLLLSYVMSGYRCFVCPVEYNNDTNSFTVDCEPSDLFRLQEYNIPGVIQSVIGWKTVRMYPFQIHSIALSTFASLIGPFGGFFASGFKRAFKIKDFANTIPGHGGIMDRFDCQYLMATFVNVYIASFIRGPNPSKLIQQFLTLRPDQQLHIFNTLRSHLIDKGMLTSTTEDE
UniProt Q9Y6K0, sequence (Q9Y6K0 whole entry, looked up): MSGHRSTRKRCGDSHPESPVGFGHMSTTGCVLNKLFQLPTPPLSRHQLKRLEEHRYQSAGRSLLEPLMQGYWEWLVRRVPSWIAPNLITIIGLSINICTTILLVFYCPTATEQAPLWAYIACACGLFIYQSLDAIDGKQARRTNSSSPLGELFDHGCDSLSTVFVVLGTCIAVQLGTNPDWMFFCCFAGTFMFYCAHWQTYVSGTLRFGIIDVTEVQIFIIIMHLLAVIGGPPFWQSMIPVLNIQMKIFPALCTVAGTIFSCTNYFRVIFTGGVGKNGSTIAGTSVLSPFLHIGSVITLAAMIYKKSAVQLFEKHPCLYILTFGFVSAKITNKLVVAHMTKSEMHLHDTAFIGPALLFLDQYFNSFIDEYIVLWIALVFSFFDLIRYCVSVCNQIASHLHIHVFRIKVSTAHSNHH
UniProt O14981, sequence (O14981 whole entry, looked up): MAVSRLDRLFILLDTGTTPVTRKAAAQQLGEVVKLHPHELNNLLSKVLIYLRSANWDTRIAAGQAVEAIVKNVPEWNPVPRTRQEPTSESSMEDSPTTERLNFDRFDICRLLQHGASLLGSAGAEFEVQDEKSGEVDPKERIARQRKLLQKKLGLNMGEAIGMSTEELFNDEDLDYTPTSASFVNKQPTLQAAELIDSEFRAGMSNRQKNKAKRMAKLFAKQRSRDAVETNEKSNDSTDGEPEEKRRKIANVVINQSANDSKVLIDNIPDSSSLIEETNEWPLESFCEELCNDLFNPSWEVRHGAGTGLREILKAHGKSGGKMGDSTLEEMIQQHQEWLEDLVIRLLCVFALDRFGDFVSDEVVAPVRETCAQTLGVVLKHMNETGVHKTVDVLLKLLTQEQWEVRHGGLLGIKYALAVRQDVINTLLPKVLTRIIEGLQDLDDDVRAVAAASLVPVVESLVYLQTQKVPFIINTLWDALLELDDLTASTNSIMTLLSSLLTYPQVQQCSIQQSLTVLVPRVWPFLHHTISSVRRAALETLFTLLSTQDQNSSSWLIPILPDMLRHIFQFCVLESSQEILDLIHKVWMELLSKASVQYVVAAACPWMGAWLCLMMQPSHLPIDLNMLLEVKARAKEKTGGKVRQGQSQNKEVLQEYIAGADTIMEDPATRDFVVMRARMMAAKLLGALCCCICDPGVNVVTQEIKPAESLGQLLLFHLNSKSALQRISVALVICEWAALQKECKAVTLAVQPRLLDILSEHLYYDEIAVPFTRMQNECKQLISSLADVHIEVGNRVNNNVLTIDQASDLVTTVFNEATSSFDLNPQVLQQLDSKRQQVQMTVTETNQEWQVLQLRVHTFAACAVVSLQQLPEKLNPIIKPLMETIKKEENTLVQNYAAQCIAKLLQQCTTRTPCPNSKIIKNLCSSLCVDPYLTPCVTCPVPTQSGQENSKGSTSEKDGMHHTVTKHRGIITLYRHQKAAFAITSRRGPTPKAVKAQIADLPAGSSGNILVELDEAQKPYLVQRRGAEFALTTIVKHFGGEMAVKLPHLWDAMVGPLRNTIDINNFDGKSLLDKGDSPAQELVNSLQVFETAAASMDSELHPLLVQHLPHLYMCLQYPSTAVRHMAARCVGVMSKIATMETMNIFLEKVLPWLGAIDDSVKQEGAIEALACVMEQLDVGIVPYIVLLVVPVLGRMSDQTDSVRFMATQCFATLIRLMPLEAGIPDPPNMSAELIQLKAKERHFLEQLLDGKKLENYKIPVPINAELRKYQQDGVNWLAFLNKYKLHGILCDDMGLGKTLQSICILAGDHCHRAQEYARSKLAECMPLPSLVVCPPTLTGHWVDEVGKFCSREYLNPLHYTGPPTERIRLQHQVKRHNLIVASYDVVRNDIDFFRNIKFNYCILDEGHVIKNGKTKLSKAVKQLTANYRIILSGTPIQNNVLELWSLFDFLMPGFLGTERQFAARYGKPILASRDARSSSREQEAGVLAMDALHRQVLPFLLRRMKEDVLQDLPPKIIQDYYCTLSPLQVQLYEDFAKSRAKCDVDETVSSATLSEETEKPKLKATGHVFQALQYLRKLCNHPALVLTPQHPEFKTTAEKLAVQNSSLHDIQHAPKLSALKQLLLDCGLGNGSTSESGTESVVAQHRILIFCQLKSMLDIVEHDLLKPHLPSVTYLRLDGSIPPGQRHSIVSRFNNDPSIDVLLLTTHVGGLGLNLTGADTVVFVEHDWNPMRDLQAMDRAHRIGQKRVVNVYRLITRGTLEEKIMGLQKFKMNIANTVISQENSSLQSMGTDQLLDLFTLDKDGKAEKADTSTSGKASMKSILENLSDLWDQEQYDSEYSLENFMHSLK
UniProt Q9UEE9, sequence (Q9UEE9 whole entry, looked up): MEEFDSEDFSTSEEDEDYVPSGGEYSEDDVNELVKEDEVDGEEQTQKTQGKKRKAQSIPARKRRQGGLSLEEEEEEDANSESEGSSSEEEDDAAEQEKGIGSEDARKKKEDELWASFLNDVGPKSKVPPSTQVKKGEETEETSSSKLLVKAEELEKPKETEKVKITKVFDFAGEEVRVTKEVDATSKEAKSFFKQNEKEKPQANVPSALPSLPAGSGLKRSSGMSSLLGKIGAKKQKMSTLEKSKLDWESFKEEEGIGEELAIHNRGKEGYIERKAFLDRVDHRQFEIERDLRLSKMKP
UniProt P08962, sequence (P08962 whole entry, looked up): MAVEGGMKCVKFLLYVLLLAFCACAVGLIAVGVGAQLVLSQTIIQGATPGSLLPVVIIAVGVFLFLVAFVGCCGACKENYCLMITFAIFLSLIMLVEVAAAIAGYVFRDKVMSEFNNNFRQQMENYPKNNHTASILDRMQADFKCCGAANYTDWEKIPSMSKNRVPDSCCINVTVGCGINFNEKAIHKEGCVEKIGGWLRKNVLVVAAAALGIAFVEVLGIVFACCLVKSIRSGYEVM
UniProt Q86WA6, sequence (Q86WA6 whole entry, looked up): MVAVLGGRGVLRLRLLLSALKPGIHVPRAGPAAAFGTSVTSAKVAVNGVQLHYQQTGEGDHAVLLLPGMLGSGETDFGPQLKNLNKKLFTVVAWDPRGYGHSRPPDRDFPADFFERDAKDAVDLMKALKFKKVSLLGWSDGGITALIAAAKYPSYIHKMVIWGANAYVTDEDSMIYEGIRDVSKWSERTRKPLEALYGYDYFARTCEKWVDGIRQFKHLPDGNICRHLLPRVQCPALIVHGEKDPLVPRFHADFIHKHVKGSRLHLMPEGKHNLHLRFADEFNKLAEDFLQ
UniProt Q8ND76, sequence (Q8ND76 whole entry, looked up): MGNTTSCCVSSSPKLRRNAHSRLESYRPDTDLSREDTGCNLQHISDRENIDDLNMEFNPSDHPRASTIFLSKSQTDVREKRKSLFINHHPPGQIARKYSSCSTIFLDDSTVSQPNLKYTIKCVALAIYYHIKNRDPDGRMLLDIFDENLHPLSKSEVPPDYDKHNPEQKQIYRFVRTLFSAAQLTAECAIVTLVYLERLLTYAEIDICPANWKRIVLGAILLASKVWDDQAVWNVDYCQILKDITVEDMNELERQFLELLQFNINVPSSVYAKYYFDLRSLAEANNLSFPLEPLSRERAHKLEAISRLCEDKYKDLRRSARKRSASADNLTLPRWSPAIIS

Row | Target | log2 fold change [1] | log2 fold change [2] | log2 fold change [3] | log2 fold change [4] | log2 fold change [5] | log2 fold change [6] | log2 fold change [7] | log2 fold change [8] | log2 fold change [9] | log2 fold change [10] | log2 fold change [11] | log2 fold change [12] | log2 fold change [13] | log2 fold change [14] | log2 fold change [15] | log2 fold change [16] | log2 fold change [17] | log2 fold change [18] | log2 fold change [19] | log2 fold change [20]
1 | CEPT1 (UniProt Q9Y6K0) | 0.025 | -0.005 | -0.216 (active) | 0.035 | 0.032 | -0.023 | -0.015 | 0 | 0.081 | 0.072 | 0.011 | 0.061 | 0.009 | -0.003 | 0.032 | 0.004 | -0.008 | 0.026 | 0 | 0.024
2 | CFDP1 (UniProt Q9UEE9) | -0.027 | -0.023 | 0.067 | -0.024 | -0.02 | -0.004 | 0.033 | -0.03 | 0.011 | -0.017 | 0.032 | 0.014 | 0.051 | -0.015 | -0.052 | -0.014 | -0.027 | 0.021 | 0.027 | -0.012
3 | CDS2 (UniProt O95674) | -0.023 | 0.004 | -0.087 | -0.008 | -0.011 | 0.079 | -0.027 | -0.056 | 0.01 | 0.214 (active) | 0.008 | -0.013 | -0.061 | -0.07 | -0.03 | -0.025 | 0.004 | 0.05 | 0.04 | -0.015
4 | BPHL (UniProt Q86WA6) | -0.054 | -0.445 (active) | 0.033 | 0.089 | -0.135 | -0.071 | 0.118 | -0.063 | 0.082 | -0.033 | -0.073 | -0.016 | 0.047 | 0.06 | -0.045 | 0 | -0.015 | 0.025 | -0.004 | -0.002
5 | AURKAIP1 (UniProt Q9NWT8) | -0.062 | -0.093 | 0.046 | -0.031 | -0.019 | 0.432 (active) | 0.025 | -0.032 | 0.064 | 0.095 | -0.055 | -0.095 | -0.363 | -0.222 | 0.021 | 0.029 | -0.012 | 0.135 | -0.417 (active) | -0.013
6 | CCNY (UniProt Q8ND76) | -0.082 | -0.033 | 0.041 | -0.037 | 0.052 | 0 | 0.168 | -0.016 | -0.032 | 0.063 | 0 | -0.013 | -0.046 | -0.099 | 0.014 | -0.036 | 0.023 | 0.063 | 0.078 | 0.001
7 | CD63 (UniProt P08962) | -0.042 | 0.026 | -0.031 | 0.047 | 0.057 | -0.114 | -0.038 | 0.018 | -0.016 | 0.066 | -0.012 | -0.063 | 0.078 | -0.023 | 0.017 | 0.005 | 0.049 | 0 | 0.039 | 0.023
8 | BTAF1 (UniProt O14981) | 0.044 | -0.035 | -0.01 | -0.002 | -0.003 | 0.002 | 0.002 | -0.017 | 0.022 | -0.034 | -0.016 | -0.003 | 0.01 | -0.008 | 0.003 | 0.018 | 0.023 | 0 | 0.025 | -0.012
